Laboratory results reported in PubChem BioAssay.
For some of these results: Entries with a potency or affinity are not part of this list. The source made the active and inactive calls. Unless noted, how the calls were made is not given here.

Assays:
[1] = antimalarial activity against Dd2 strain (AID 2302;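 active means growth inhibition above 50% at the single 2 µM test dose, taken to imply half-maximal potency below 2 µM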;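 further: 0% = DMSO untreated growth and 100% = chloroquine plus artemisinin killed control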); details: P. falciparum Dd2 in RBCs, LDH growth readout, 72 h; at 2 µM; active compounds read high
[2] = human hepatoma cell viability loss – ATP luminescence, cytotoxicity control for P. falciparum antimalarial project, primary screen (AID 2303;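 active means inhibition above 50%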;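 further: 0% = DMSO wells and 100% = digitonin-killed cells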); details: HepG2 viability, 24-48 h, at 10 µM, active compounds read high
[3] = molecular target: L-lactate dehydrogenase (Plasmodium falciparum (isolate CDC / Honduras)) (UniProt Q27743); experiment: PfLDH activity inhibition – cell lysate, 3D7 strain, counter-screen for P. falciparum growth inhibition project (AID 2304);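 further: 0% = vehicle and 100% = reference inhibitor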; details: P. falciparum 3D7 crude extract, LDH APAD/NBT absorbance; at 2 µM; active compounds read high
Sequence of L-lactate dehydrogenase (Plasmodium falciparum (isolate CDC / Honduras)) (Q27743 whole entry, looked up): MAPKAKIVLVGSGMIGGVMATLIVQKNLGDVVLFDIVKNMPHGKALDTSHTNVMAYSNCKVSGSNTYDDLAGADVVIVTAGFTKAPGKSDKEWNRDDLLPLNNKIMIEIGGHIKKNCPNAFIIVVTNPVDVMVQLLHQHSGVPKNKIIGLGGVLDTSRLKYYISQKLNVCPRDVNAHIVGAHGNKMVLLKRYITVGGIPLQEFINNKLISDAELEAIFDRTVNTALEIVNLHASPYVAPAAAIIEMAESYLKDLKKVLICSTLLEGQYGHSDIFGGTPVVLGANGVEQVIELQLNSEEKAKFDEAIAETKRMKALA

[4] = inhibition of 3D7 malaria parasite growth – strain 3D7 (AID 2306);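 further: 0% = DMSO wells and 100% = chloroquine plus artemisinin control wells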; details: P. falciparum 3D7 erythrocytic growth, LDH absorbance, 72 h; at 2 µM; active compounds read high
[5] = molecular target: Calcium-dependent protein kinase 1 (Plasmodium falciparum (isolate 3D7)) (UniProt P62344); experiment: PfCDPK1 kinase inhibitors, biochemical, TCAMS library (AID 1159585; cut-off not given, nearly all actives have IC50 up to about 0.98 µM;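 further: inhibitors leave more ATP so luminescence rises with inhibition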); details: recombinant PfCDPK1, Kinase-Glo ATP depletion luminescence
Sequence of Calcium-dependent protein kinase 1 (Plasmodium falciparum (isolate 3D7)) (P62344 whole entry, looked up): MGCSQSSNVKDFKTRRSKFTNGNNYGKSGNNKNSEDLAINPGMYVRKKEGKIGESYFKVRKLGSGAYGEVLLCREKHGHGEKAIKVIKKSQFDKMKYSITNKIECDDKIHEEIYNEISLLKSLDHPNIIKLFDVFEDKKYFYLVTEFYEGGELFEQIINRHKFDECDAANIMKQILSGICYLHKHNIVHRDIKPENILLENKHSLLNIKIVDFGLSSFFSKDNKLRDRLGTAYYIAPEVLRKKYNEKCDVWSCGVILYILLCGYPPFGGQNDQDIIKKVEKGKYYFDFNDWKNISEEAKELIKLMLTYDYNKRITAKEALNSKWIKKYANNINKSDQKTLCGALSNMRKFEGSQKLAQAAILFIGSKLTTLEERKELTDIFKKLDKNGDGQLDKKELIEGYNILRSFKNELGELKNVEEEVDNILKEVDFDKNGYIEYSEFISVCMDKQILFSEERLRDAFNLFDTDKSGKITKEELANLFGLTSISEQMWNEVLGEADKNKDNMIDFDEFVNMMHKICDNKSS

[6] = molecular target: Plasmodium falciparum protein kinase 6 (PK6, PF3D7_1337100) (UniProt Q8IDW1); experiment: PfPK6 kinase inhibitors, biochemical, TCAMS library (AID 1159586); details: recombinant PfPK6, Kinase-Glo ATP depletion luminescence
Sequence of Plasmodium falciparum protein kinase 6 (PK6, PF3D7_1337100) (Q8IDW1 1-305): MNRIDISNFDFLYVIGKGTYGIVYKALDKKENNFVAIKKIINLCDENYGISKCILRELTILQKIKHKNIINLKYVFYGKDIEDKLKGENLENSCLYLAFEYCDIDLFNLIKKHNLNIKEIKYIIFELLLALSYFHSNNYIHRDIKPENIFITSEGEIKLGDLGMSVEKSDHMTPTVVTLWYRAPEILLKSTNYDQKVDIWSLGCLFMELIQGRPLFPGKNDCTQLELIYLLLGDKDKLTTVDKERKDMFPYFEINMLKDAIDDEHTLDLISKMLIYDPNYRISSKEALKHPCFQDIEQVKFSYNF

[7] = molecular target: Protein kinase 7 (PK7), Plasmodium falciparum 3D7 (PF3D7_0213400) (UniProt Q7YTF7); experiment: inhibition of Plasmodium PK7 catalytic activity – biochemical, TCAMS antimalarial set, Kinase-Glo luminescence (AID 1159587); details: recombinant PfPK7, Kinase-Glo ATP depletion luminescence
Sequence of Protein kinase 7 (PK7), Plasmodium falciparum 3D7 (PF3D7_0213400) (Q7YTF7 1-343): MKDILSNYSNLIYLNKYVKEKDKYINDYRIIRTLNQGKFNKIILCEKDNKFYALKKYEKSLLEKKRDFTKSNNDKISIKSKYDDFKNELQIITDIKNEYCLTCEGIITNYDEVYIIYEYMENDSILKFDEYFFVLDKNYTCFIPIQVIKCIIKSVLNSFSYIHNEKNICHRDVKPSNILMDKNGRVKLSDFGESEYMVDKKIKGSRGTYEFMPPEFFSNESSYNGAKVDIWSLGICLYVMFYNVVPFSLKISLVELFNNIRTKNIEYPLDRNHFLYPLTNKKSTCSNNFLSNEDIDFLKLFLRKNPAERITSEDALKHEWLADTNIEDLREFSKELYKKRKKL

[8] = molecular target: Calcium-dependent protein kinase 4 (Plasmodium falciparum (isolate 3D7)) (UniProt Q8IBS5); experiment: PfCDPK4 kinase inhibitors, biochemical, TCAMS library (AID 1159588; cut-off not given, nearly all actives have IC50 up to about 0.91 µM); details: recombinant PfCDPK4, Kinase-Glo ATP depletion luminescence
Sequence of Calcium-dependent protein kinase 4 (Plasmodium falciparum (isolate 3D7)) (Q8IBS5 whole entry, looked up): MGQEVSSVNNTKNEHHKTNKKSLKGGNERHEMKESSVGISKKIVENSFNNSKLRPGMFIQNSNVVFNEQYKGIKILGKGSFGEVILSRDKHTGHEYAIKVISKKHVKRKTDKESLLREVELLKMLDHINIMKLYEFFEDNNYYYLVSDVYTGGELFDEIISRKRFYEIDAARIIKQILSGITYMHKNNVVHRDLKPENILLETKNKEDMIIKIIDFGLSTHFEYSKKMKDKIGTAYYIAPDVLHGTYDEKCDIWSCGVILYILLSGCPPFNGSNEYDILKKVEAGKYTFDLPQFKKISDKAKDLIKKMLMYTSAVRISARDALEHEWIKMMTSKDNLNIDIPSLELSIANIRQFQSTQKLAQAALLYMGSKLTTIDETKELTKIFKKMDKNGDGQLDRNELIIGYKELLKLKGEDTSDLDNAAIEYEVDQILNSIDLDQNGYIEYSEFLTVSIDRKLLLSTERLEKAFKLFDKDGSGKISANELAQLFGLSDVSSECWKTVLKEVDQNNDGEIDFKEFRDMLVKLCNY

COc1ccc2c(NN=Cc3ccncc3)ccnc2c1
inactive: growth inhibition [1] 6% | inhibition [2] -12% | inhibition [3] -3% | outcome [5] | outcome [6] | outcome [7] | outcome [8]
active: growth inhibition [4] 95%

COc1ccc(-c2nc(NC(=O)Cc3cccc(OC)c3)sc2C)cc1
active: growth inhibition [1] 77% | growth inhibition [4] 101%
inactive: inhibition [2] 1% | inhibition [3] -3% | outcome [5] | outcome [6] | outcome [7] | outcome [8]

Cc1ccc(S(=O)(=O)N2CCCN(C(=O)c3cc(-c4ccccc4)n[nH]3)CC2)cc1
inactive: inhibition [2] 11% | inhibition [3] -2% | outcome [5] | outcome [6] | outcome [7] | outcome [8]
active: growth inhibition [1] 93% | growth inhibition [4] 96%

O=C(Cc1n[nH]c(=O)c2ccccc12)Nc1cccc(C(=O)Nc2cccc(C(F)(F)F)c2)c1
inactive: inhibition [2] 0% | inhibition [3] -6% | outcome [5] | outcome [6] | outcome [7] | outcome [8]
active: growth inhibition [1] 90% | growth inhibition [4] 97%

O=C1COc2ccccc2N1C/C=C(\CN1CCC(c2ccccc2)CC1)c1cc(Cl)cc(Cl)c1
active: growth inhibition [1] 72% | growth inhibition [4] 91%
inactive: inhibition [2] 14% | inhibition [3] -4% | outcome [5] | outcome [6] | outcome [7] | outcome [8]

Cc1ccc2c(NC(=O)Nc3ccc(N(C)C)cc3)cc(C)nc2c1
inactive: growth inhibition [1] 20% | inhibition [2] -6% | inhibition [3] 0% | outcome [5] | outcome [6] | outcome [7] | outcome [8]
active: growth inhibition [4] 98%

Cc1nc2ccc3ccc(CNc4ccc5c(c4)CN([C@@H](CCC(=O)O)C(=O)O)C5=O)cc3c2c(=O)[nH]1
active: growth inhibition [1] 95% | growth inhibition [4] 94%
inactive: inhibition [2] 41% | inhibition [3] 2% | outcome [5] | outcome [6] | outcome [7] | outcome [8]

O=C(NC1CCN(Cc2ccccc2)CC1)c1ccc(-c2nc3cc4ccccc4cc3[nH]2)s1
inactive: growth inhibition [1] 25% | inhibition [2] 13% | inhibition [3] -1% | outcome [5] | outcome [6] | outcome [7] | outcome [8]
active: growth inhibition [4] 99%

O=C(NC1CCC(CCN2CCc3ccc(-c4cnccn4)cc3CC2)CC1)c1cccc(-n2cccn2)c1 (stereo not given)
active: growth inhibition [4] 93%
inactive: growth inhibition [1] 1% | inhibition [2] 23% | inhibition [3] -3% | outcome [5] | outcome [6] | outcome [7] | outcome [8]

CCC(CC)N1CCN(CC(=O)Nc2ccc([N+](=O)[O-])cc2C(=O)Nc2cccc(OC)c2)CC1
active: growth inhibition [4] 100%
inactive: growth inhibition [1] 35% | inhibition [2] 35% | inhibition [3] 0% | outcome [5] | outcome [6] | outcome [7] | outcome [8]

CCOc1cc(C(=O)NCCCN2CCCCC2C)ccc1-c1nc2ccc(Cl)cc2[nH]1 (stereo not given)
active: growth inhibition [4] 89%
inactive: growth inhibition [1] 0% | inhibition [2] 2% | inhibition [3] -2% | outcome [5] | outcome [6] | outcome [7] | outcome [8]

O=C(NC1CCN(c2ccnc3cc(Cl)ccc23)C1)c1cccc(F)c1 (stereo not given)
inactive: inhibition [2] 30% | inhibition [3] 1% | outcome [5] | outcome [6] | outcome [7] | outcome [8]
active: growth inhibition [1] 98% | growth inhibition [4] 95%

CCn1c2c(c(=N)c3ccccc31)CCC2
inactive: inhibition [2] 11% | inhibition [3] 8% | outcome [5] | outcome [6] | outcome [7] | outcome [8]
active: growth inhibition [1] 61% | growth inhibition [4] 83%

CCc1cn2c3c(cc(C(=O)N[C@@H](Cc4ccccc4)[C@H](O)CNCc4ccccc4)cc13)N(C)S(=O)(=O)CC2
active: growth inhibition [1] 99% | growth inhibition [4] 98%
inactive: inhibition [2] 3% | inhibition [3] 1% | outcome [5] | outcome [6] | outcome [7] | outcome [8]

COc1ccc(NC(=O)/C=C/c2ccccc2Cl)cc1OCCN1CCC(NC2CC2)CC1
active: growth inhibition [1] 66% | growth inhibition [4] 101%
inactive: inhibition [2] 23% | inhibition [3] 3% | outcome [5] | outcome [6] | outcome [7] | outcome [8]

COc1ccc2nccc([C@@H](O)CN3CCC(NC(=O)c4ccc(Cl)c(OC)c4)CC3)c2c1
inactive: growth inhibition [1] 28% | inhibition [2] 26% | inhibition [3] 5% | outcome [5] | outcome [6] | outcome [7] | outcome [8]
active: growth inhibition [4] 87%

Cc1ccc(CNc2ccc3ncc(-c4cccc(C(=O)NCCN(C)C)c4)n3n2)c(C)c1
inactive: inhibition [3] -3% | outcome [5] | outcome [6] | outcome [7] | outcome [8]
active: growth inhibition [1] 78% | inhibition [2] 97% | growth inhibition [4] 100%

O=C(/C=C/c1ccc(Cl)c(Cl)c1)NCCCCCN1CCC(NC(=O)Nc2cc(Cl)ccc2Cl)CC1
active: inhibition [2] 99% | growth inhibition [4] 99%
inactive: growth inhibition [1] 31% | inhibition [3] 0% | outcome [5] | outcome [6] | outcome [7] | outcome [8]

Oc1ccc(Cc2ccccc2)cc1CNC1CCCCC1
inactive: inhibition [2] 30% | inhibition [3] -1% | outcome [5] | outcome [6] | outcome [7] | outcome [8]
active: growth inhibition [1] 98% | growth inhibition [4] 96%

COc1ccc(Nc2ncc3c(-c4cccc(NC(=O)CC(C)C)c4)c[nH]c3n2)cc1OC
active: growth inhibition [1] 71% | growth inhibition [4] 101%
inactive: inhibition [2] 37% | inhibition [3] 5% | outcome [5] | outcome [6] | outcome [7] | outcome [8]
